CHX counter = counter-screen for Shiga toxin inhibitors: cycloheximide protein synthesis inhibition; AID 2314; actives 12% (n = 300,000); max response, %; cell reporter, cycloheximide protein synthesis inhibition counterscreen; in the data active means max response mostly above about 13%, no sharp cut-off; inactive means mostly below about 14%; further: read at 38.3 µM for the half of the compounds with a filed dose; 0% is about no effect
SARS PLpro yeast = SARS-CoV PLP inhibition in yeast. S. cerevisiae expressing SARS-CoV PLpro, growth rescue. actives 0.19% (n = 330,000). Potency, µM (top dose mostly 32.9 µM), for inactives: at the highest dose activity, positive = growth rescue, hits mostly activators; calls by dose curve; further: potency means the concentration at half of the fitted maximal effect; 0% is about no effect; nearly all actives have a fitted effect of over 55% in size
Pf growth 96h = inhibits malaria parasite growth, 96 h | P. falciparum luciferase reporter growth, 96 h | Potency, µM (series often up to 28.7 µM), without a hit: top-dose activity change, negative = inhibition, hits mostly inhibitors | actives 6.9% (n = 320,000); further: potency means the concentration at half of the fitted maximal effect; on the % scale 0 is the no-effect control and ±100 the full control effect
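Readout is luminescence from an integrated firefly luciferase in P. falciparum. Red cells, 2% hematocrit and 0.05% parasitemia final, were cultured with compound through two parasite generations (96 hours) at 37 C, 5% CO2.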
Pf growth 48h = P. falciparum growth inhibition at 48 hours (one generation). P. falciparum luciferase growth in erythrocytes, 48 h. Potency, µM (top dose mostly 28.7 µM), inactives show at the top dose activity change, negative = inhibition, most hits filed as inhibitors. actives 5.9% (n = 310,000). AID 504832; further: potency means the concentration at half of the fitted maximal effect; on the % scale 0 is the no-effect control and ±100 the full control effect
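Parasite viability was followed by luminescence of a genomically integrated firefly luciferase. Cultures held 0.1% parasitemia at 2% hematocrit (final), incubated under 5% CO2 at 37 C.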
NS1 function inh = influenza NS1 inhibition; Potency, µM (doses to about 46.1 µM), without a hit: at the highest dose activity, positive = more growth; actives 0.4% (n = 270,000); calls by dose curve; further: potency means the concentration at half of the fitted maximal effect; actives are rising curves; nearly all actives have a fitted effect of over 50% in size
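OD600 was taken as the measure of yeast growth restored by compound in an NS1-expressing S. cerevisiae strain. Cells had been washed out of glucose medium and diluted 1:100 into galactose -URA medium, pH 6.0.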
Shiga inhibitor = blocks Shiga toxin action in Vero cells. Vero cells, Shiga toxin protein synthesis inhibition reporter. inhibition, % at 38.7 µM. actives 9.2% (n = 290,000). AID 2315; in the data active means inhibition mostly above about 28%, no sharp cut-off; inactive means mostly below about 43%; further: 0% is about no effect
* = called active by the depositor; i = inactive; u = inconclusive; x = no result shown; + = active, no number; [ ] = remark or other dose. Hits are enriched below; roughly 21% of the tested compounds scored in any of these assays. Unless noted, the call rests on the fitted dose curve; in most records, active means well fitted inhibition curve with a large enough effect; inconclusive means small, poorly fitted or top-dose-only effect, or another doubt; inactive means no such curve, though single readings can be large or run the other way.

SMILES | CHX counter | SARS PLpro yeast | Pf growth 96h | Pf growth 48h | NS1 function inh | Shiga inhibitor
NS(=O)(=O)c1ccc(NC2=CC(c3ccc([N+](=O)[O-])cc3)N(c3ccc(S(N)(=O)=O)cc3)C2=O)cc1 (centres undefined) | -1.7 | -4.1% | -9.5% | u | -0.5% | 0.7
COc1ccc2nc(N3CCCC(C(=O)NCCCN4C(C)CCCC4C)C3)sc2c1 (centres undefined) | 20.2* | 4.7% | 21.0% | 22.3% | -1.0% | 39.9
COC(=O)c1c(NC(=O)Cc2ccccc2)sc2c1CCN(C(C)C)C2 | 1.4 | -13.3% | 33.7% | -8.0% | 3.4% | -5.8
CC1(C)Cc2c(c(N3CCOCC3)nc3snc(Br)c23)CO1 | -4.5 | -0.4% | 0.657µM* | 0.522µM* | 14.1% | -2.2
O=C(O)Cc1sc(N/N=C\c2ccccc2)nc1-c1ccccc1 | 52.9* | -25.7% | u | -15.5% | u | 57.7*
S=C(NCc1ccccc1)NC1CCSc2ccccc21 (centres undefined) | -4.4 | -2.5% | u | 1.5% | 14.4% | -20.2
CNC(=S)Nc1ccc(C)cc1 | -2.7 | 20.5% | -18.1% | 4.1% | 7.8% | -8.0
CC(=O)Nc1ccc2oc(-c3ccccc3Br)nc2c1 | 70.8* | -34.0% | 1.3% | x | -146.9% | 92.6*
CCOc1ccc(C(c2c(NC(=O)c3ccccc3)sc(C)c2C)N2CCN(CCO)CC2)cc1 (centres undefined) | 15.6* | u | 5.22µM* | u | 8.0% | 20.1
C/C(Cn1cnc([N+](=O)[O-])n1)=N\NC(=O)c1ccc(O)cc1O | 42.1* | 0.9% | u | 42.8% | 4.2% | 86.7*
CC1CC(C)CN(S(=O)(=O)CCNC(=O)c2ccccc2)C1 (centres undefined) | x | 1.4% | -5.4% | 0.1% | x | x
CCC(=O)c1cn(CC(=O)NCc2cccnc2)c2ccccc12 | -2.2 | -0.9% | x | 14.2% | -1.9% | -10.5
O=Cc1ccc(-c2ccc(Cl)cc2Cl)[nH]1 | -2.1 | -2.0% | 0.0% | u | 8.4% | -4.2
O=C(COc1ccc(-c2nnco2)cc1)NC1CCS(=O)(=O)C1 (centres undefined) | x | 8.0% | x | x | x | x
CC(=O)N1CCSc2ccc(S(=O)(=O)Nc3ccc(C)cc3)cc21 | -8.8 | 4.8% | -29.8% | -10.4% | 3.3% | 13.5
O=C(N[C@H]1CCC(=O)N(CCSc2ccc(Br)cc2)CC1)OCc1ccccc1 | x | 0.9% | u | 5.2% | x | x
O=C(CNC(=O)C12CC3CC(CC(C3)C1)C2)N1CCN(S(=O)(=O)/C=C/c2ccccc2)CC1 | -3.9 | 24.6% | 9.28µM* | u | 3.6% | -26.0
CCS(=O)(=O)N1CCN(c2ccc(Cl)cc2[N+](=O)[O-])CC1 | 4.9 | 6.3% | 8.3% | 18.9% | -1.6% | 6.7
O=C1CC[C@@H](CN(Cc2ccccn2)Cc2nc(-c3ccc(C(F)(F)F)cc3)no2)N1 | -1.6 | 0.0% | -0.1% | u | 0.7% | -4.5
OCC1(CCCc2ccccc2)CCN(Cc2cnc(N3CCOCC3)s2)CC1 | -0.6 | 0.2% | 9.28µM* | -7.8% | 1.3% | -3.5
CCN(CC)CCN=Cc1c(O)n(CCc2ccccc2)c(=O)[nH]c1=O | -1.6 | 14.1% | 29.4% | -11.7% | u | -10.2
CCN(CC)CCCNc1nc2cc(OC)c(OC)cc2c2nc(-c3ccccc3)nn12 | -1.2 | 3.1% | 22.2% | 2.33µM* | 2.5% | 42.6
COc1cc(NC(=O)Cn2c([N+](=O)[O-])cnc2C)c(OC)cc1Cl | -3.6 | 2.9% | u | u | 14.6% | x
CC(NC(=O)c1cccc(S(=O)(=O)N2CCc3ccccc32)c1)c1ccco1 (centres undefined) | x | -0.2% | u | u | x | x
Cc1cc2cc(CNC(=O)c3ccc(Br)o3)ccc2n1C | -5.7 | -0.4% | 9.28µM* | u | -0.9% | -5.7
SMILES | CHX counter | SARS PLpro yeast | Pf growth 96h | Pf growth 48h | NS1 function inh | Shiga inhibitor
CC(C)C(=O)Nc1ccc2nn(-c3ccc(F)cc3)nc2c1 | 28.4* | -1.4% | 51.2% | 287.8% | -12.2% | 46.4*
COC(=O)c1cc2c(C(F)(F)F)nn(C)c2s1 | -2.5 | 0.5% | 9.6% | -5.6% | 2.3% | -4.3
Brc1ccc(OCCCCN2CCCCC2)cc1 | -3.4 | 1.7% | 5.22µM* | -27.2% | u | 2.6
Cc1ccc2[nH]c(SCC(=O)N3CCOCC3)nc2c1C | 52.2* | 2.4% | 0.8% | 124.0% | 0.1% | 97.9*
C[C@@H]1CN([C@@H](C)CO)C(=O)c2cc(N(C)C)ccc2O[C@@H]1CN(C)S(C)(=O)=O | x | 2.1% | x | x | x | x
CCCC(=O)Nc1ccc(NCc2ccc(C)s2)cc1 | + | -2.7% | u | u | -17.5% | 29.3
CNc1oc(/C=C/c2ccccc2)nc1C#N | 78.4* | -1.7% | 256.2% | 260.7% | -6.6% | 121.8*
COc1ccc(/C(N)=N/OC(=O)c2ccco2)cc1 | 7.1 | -4.3% | 32.5% | 379.2% | 2.4% | 21.0
N#Cc1nc(/C=C/c2ccccc2)oc1NCCCN1CCOCC1 | 33.1* | -3.7% | 18.9% | 22.0% | -4.5% | 83.3*
O=C(NNc1ccccc1[N+](=O)[O-])Nc1ccc(F)cc1 | 13.2 | -11.4% | 72.5% | 32.3% | -21.2% | 32.8*
Cc1nc(C)c(-c2csc(Nc3ccc(C(=O)O)c(O)c3)n2)s1 | 5.7 | 13.3% | u | -14.0% | 12.4% | -4.9
COc1ccc(C(c2c(O)ccc3ccccc23)N2CCOCC2)c(OC)c1 (centres undefined) | 34.1 | -15.5% | u | 82.6% | -106.7% | 65.0*
COCCNC(=S)N1CCN(c2nc3ccccc3s2)CC1 | 32.1* | 0.2% | 18.3% | 45.7% | -3.6% | 93.3
